# Most compounds without a hit are left out; they make up all but 2.3% or so of the library.
# GLP1R ag – activates the human GLP-1 receptor; Potency, µM (titrated, usually from 45.6 µM), hits mostly activators; HEK293 GLP-1R CRE-luciferase, luminescence, 4-6 h; cells express a hypersensitive GLP-1R form; 380,000 compounds, 0.007% hits
# Target sequence (P43220 whole entry, looked up): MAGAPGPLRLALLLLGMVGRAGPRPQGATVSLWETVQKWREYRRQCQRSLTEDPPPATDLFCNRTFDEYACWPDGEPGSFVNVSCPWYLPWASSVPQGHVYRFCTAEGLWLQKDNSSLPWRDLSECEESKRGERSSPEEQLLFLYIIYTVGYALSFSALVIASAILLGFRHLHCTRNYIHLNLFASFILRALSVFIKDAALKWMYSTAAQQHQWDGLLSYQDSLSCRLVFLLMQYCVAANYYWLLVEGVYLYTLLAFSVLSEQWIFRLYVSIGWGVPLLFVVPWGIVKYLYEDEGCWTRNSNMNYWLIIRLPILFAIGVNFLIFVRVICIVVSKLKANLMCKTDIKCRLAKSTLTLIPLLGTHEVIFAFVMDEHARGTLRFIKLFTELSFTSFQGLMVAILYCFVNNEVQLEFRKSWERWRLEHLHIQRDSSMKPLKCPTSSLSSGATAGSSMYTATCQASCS
# GLP-1R inv ag – GLP-1 receptor (human) inverse agonism; 410,000 compounds, 1.6% hits; HEK293 GLP-1R CRE-luciferase, luminescence, 24 h; GLP-1R form is constitutively active; Potency, µM (doses to about 38.3 µM), hits mostly inhibitors; P43220; note: nearly all actives have a fitted effect of over 55% in size
#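 HEK293 cells stably co-expressing constitutively active GLP-1R and a cAMP-responsive luciferase reporter were seeded in DMEM with 10% Nu serum, given compounds after 12 h, and incubated 24 h at 37 deg C. Luminescence was then read.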
# PTHR1 ag – agonists of human PTHR1 parathyroid hormone receptor; Q03431; HEK293 GP2 PTHR1 cells, GloSensor cAMP luminescence, 1 h; Potency, µM (top dose mostly 115 µM), most hits filed as activators; 410,000 compounds, 0.075% hits; AID 743266; note: nearly all actives have a fitted effect of over 55% in size
#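 HEK-293-derived GP2 cells expressing PTHR1 and a GloSensor cAMP reporter, 3,000/well, plated overnight, given luciferin plus IBMX (each 0.5 mM as added) for 1 h at 37 °C, then compound for 1 h at 37 °C. Luminescence was read after 15 min at room temperature.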
# ALOX12 inh – ALOX12 (human) lipoxygenase inhibition; P18054; purified 12hLO, xylenol orange hydroperoxide absorbance; Potency, µM (highest dose often 108 µM), hits mostly inhibitors; 580,000 compounds, 1.1% hits; AID 1671190
#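 Purified human 12hLO (150 nM final) in 25 mM Hepes, 0.01% Triton X-100, pH 7.0 was preincubated 15 min at room temperature with compound. Then 40 uM arachidonic acid was added, 30 min. Hydroperoxide was read by Fe-XO absorbance ratio 573/405 nm.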
# GLS inhibitor – blocks human kidney-isoform glutaminase activity; AID 624170; Potency, µM (highest dose often 45.5 µM), actives largely listed as inhibitors; 410,000 compounds, 0.21% hits; GLS enzymatic activity, qHTS titration
#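 hKGA; 45 mM KH2PO4 pH 8.2 + 0.02% Tween-20; cpd via pin tool; 1 mM Gln soln; GluOx/HRP/Amplex Red; RT 30 min; fluor. t0 & final.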
# Glioma ERSR ind – ER stress response induction in glioma; U87-MG GRP78 promoter luciferase reporter, 16 h; Potency, µM, actives largely listed as activators; 420,000 compounds, 0.02% hits; note: series mostly up to about 76 µM; nearly all actives have a fitted effect of over 35% in size
#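 Stably transfected U87-MG glioma cells carrying a GRP78-based luciferase sensor; 16 h compound incubation. Luminescence end-point read 10 min after Bright-Glo addition at room temperature.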
# A number is an active result; - = inactive; ? = inconclusive; . = no result given; [ ] = dose if it differs, or a comment. Calls come from the whole dose curve; as a rule, active = well fitted curve in the direction sought with a large enough effect; inconclusive = small, poorly fitted or top-dose-only effect, or another doubt; inactive = no such curve, though single readings can be large; an effect the other way counts as inactive or inconclusive.
SMILES,GLP1R ag,GLP-1R inv ag,PTHR1 ag,ALOX12 inh,GLS inhibitor,Glioma ERSR ind
Cc1ccc(C(NC(c2ccccc2)c2ccccc2)C(=O)O)cc1 (configuration not stated),.,.,.,-,.,.
COc1ccc(C(c2nnnn2CCc2ccccc2)N2CCN(C)CC2)cc1OC (configuration not stated),-,-,-,-,-,-
O=C(COc1ccc([N+](=O)[O-])cc1)Nc1ccc2oc(-c3ccc(F)cc3)nc2c1,.,.,.,7.94µM,.,.
COc1ccc(Cc2c(-c3cccc(Cl)c3)nc3c(C)cc(Br)cn23)c(C)c1,-,-,-,7.9µM,-,-
COc1ccc(/C=N/Nc2cc(C)nc3c(C)cccc23)cc1,-,?,-,?,-,-
C=C(C)C(=O)Nc1cccc(C2=NOC3(C2)C[C@H](C(N)=O)N(C(=O)c2ccccc2C(=O)c2ccccc2)C3)c1 (some centres not stated),-,-,-,-,14µM,-
CC(OCC(O)CN(C)Cc1nc2ccccc2c(=O)[nH]1)c1ccc(Cl)cc1 (configuration not stated),-,10µM,-,-,-,-
Cc1[nH]c2c(C(=O)NC3CCS(=O)(=O)C3)cccc2c1C (configuration not stated),.,.,.,-,.,.
O=C(O)Cn1ccc2cc(OCC3CCN(C(=O)C4CCCC4)CC3)cnc21,.,.,.,-,.,.
CN1C[C@H](NC2CCOCC2)CCC[C@@H](C(=O)NCc2cc(F)cc(F)c2)CC1=O,.,.,.,-,.,.
C=C(C)C(=O)Nc1cccc(C2=NOC3(C2)C[C@@H](C(N)=O)N(C(=O)CC(c2ccccc2)c2ccccc2)C3)c1 (some centres not stated),-,-,-,-,11µM,-
Cc1ccc(C=Nc2ccc(Nc3ccccc3)cc2)s1,.,.,.,40µM,.,.
CNC(=S)Nc1ccc(C23CC4CC(CC(C4)C2)C3)cc1,-,?,-,45µM,-,-
CCCC(O)(CCC)C(=O)NNc1ccc(C)cc1,-,?,-,?,-,-
COc1ccc(C(O)c2ncc(-c3ccc(Cl)cc3)[nH]2)cc1 (configuration not stated),-,-,-,?,-,-
CN(C(=O)COC(=O)C12CC3CC(CC(Cl)(C3)C1)C2)C1(C#N)CCCCC1,-,13µM,-,-,-,-
COC(=O)c1ccc(CN2CCC(CO)(Cc3ccccc3Cl)CC2)cc1,-,?,-,-,-,-
COc1cccc(Nc2ncc(-c3cccnc3)c3c2OCC3)c1,.,.,.,-,.,.
CC(=O)NCCNC(=O)Cn1c(C)c(Br)c2ccccc21,.,.,.,-,.,.
COc1cc(CN2CCC(C)(NC(C)=O)CC2)cc(Nc2ccccc2)c1,.,.,.,13µM,.,.
Cc1nc2scc(-c3ccccc3)c2c(=O)n1N=C1C=CC(=O)C=C1,-,-,-,2.8µM,3.2µM,-
CNC(=O)c1cc(C(=O)c2ccc(Cl)cc2)c[nH]1,-,-,-,-,-,-
COc1cc(/C=N/Nc2ccccc2)ccc1O,-,2.5µM,-,?,-,-
CC1=C(C(=O)Nc2ccc(Cl)cc2)C(c2ccccc2)n2ncc(C(=O)Nc3ccccc3)c2N1 (configuration not stated),.,?,-,-,-,-
Cc1ccc(-c2cc(Nc3ccc(C(=O)N(C)Cc4ccccc4)cc3)ncn2)cc1,.,.,.,-,.,.
SMILES,GLP1R ag,GLP-1R inv ag,PTHR1 ag,ALOX12 inh,GLS inhibitor,Glioma ERSR ind
COc1ccccc1N1CCN(C(=O)CSc2nc3ccccc3nc2Cc2ccc(C)cc2)CC1,.,?,-,-,-,-
N#Cc1cccc(NC(=O)CNc2ccccc2C(N)=O)c1,.,.,.,-,.,.
COc1cc(CN2CCCCC2)ccc1OCc1ccccc1,-,?,-,?,-,-
CC1=NN2C(=N)/C(=C\c3ccc(SCc4ccccc4)o3)C(=O)N=C2S1,-,-,-,40µM,-,-
COc1ccc(-c2c(C(F)(F)F)oc3cc(OCC(=O)OC(C)C)ccc3c2=O)cc1OC,.,.,.,-,.,.
COCc1cccc(C(=O)NCC(O)c2ccccc2C(F)(F)F)c1 (configuration not stated),.,.,.,-,.,.
CCC(NC(=O)CCc1ccsc1)c1ccccc1OC (configuration not stated),.,.,.,-,.,.
COCCNC(=O)NC(=O)CSc1nc(-c2ccco2)nc2ccccc12,.,.,.,-,.,.
COc1ccc(Cl)cc1NC(=S)NCCC(c1ccccc1)c1ccccc1,-,?,-,31.6µM,-,-
CCCn1c(=O)[nH]c(=O)c2c1nc(-c1ccc(O)cc1)n2CCOC,.,.,.,-,.,.
Cc1cc(=O)oc2c(CN3CCCC3)c(O)ccc12,-,-,-,-,-,-
CCOc1ccc2nc(N/C(N)=N/C(=S)Nc3ccc(C)c(C)c3)nc(C)c2c1,-,-,-,45µM,-,-
O=C(CC1CCCCN(Cc2ccccc2)C1=O)N1CCc2ccccc2C1 (configuration not stated),.,.,.,-,.,.
Cc1cc2oc(=O)c(CC(=O)NCCc3ccccc3)c(C)c2c2occ(C(C)(C)C)c12,.,10µM,-,-,-,-
COc1cccc(Nc2nc(-c3ccc(CNC(C)=O)s3)cs2)c1,.,.,.,16µM,.,.
CN(C)c1ccc(/C=C/c2cc[n+](C)cc2)cc1,-,?,-,1µM,-,-
Cc1cc(Cl)cc(Cl)c1OCCOCCN(C)C,-,11µM,-,-,-,-
CN1/C(=C\C(=O)Nc2cccc(Cl)c2)C(C)(C)c2ccccc21,-,5.01µM,-,-,-,-
Cc1ccc(C)n1-c1nc(=S)[nH][nH]1,-,-,-,4.5µM,?,-
C=C(C)CNC(=S)NN=C1c2ccccc2-c2ccccc21,11.2µM,?,-,.,-,-

# Source: PubChem BioAssay
